Where “and” joins values, the source holds several entries; their conditions need not be identical. Equal values may be shown once. Inconclusive results are not listed. A structure can be active in one record and inactive in another. Calls of active or inactive are those of the source. Rule for the calls: active = hit-call score of the fitted dose curve at least 0.9, where 1 is the maximum; inconclusive = response in the unintended direction; inactive = score below 0.9.
experiment: TOX21_p53_BLA_p2_viability: Viability Assessment in the Tox21 HCT-116 p53 Agonism Beta-lactamase Assay, Phase 2 (AID 2283591);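 note: compound exposure lasted 16 h at 37 °C; actives lower the ATP signal meaning cytotoxicity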
Excerpt: TOX21_p53_BLA_p2 is a cell-based, single-readout assay that uses HCT116, a human intestinal cell line, […] in a 1536-well plate.TOX21_p53_BLA_p2_viability is an assay readout measuring cellular ATP content and detected with CellTiter-Glo Luciferase-coupled ATP quantitation.TOX21_p53_BLA_p2_viability used a type of viability reporter where loss-of-signal activity can be used to understand changes in the cell viability. Furthermore, this assay endpoint can be referred to as a secondary readout, because this assay has produced multiple assay endpoints where this one serves a viability function. To generalize the intended target to other relatable targets, this assay endpoint is annotated to the cell cycle intended target family, where the subfamily is cytotoxicity.
Thawing Method: Place 14 mL of pre-warmed thaw medium into a 15 mL of conical tub. Remove the vial of cells to be thawed from liquid nitrogen and thaw rapidly by placing at 37C in a water bath with gentle agitation for 1-2 minutes. Decontaminate the vial by wiping with 70% ethanol before opening in a biological safety cabinet. Transfer the vial contents drop-wise into 14 mL of thaw medium in a sterile 15-mL conical tub. Centrifuge cells at 900 rpm for 4 minutes and resuspend in thaw medium. Transfer contents to the T75 tissue culture flask containing Thaw Medium and place flask in a humidified 37C/5% CO2 incubator. Switch to growth medium at first passage.Propagation Method: Aspirate medium, rinse once in DPBS, add 0.25% Trypsin/EDTA and swirl to coat the cell evenly. Add an equal volume of Growth Medium to inactivate Trypsin after 2-3 minutes incubation at 37C. Centrifuge cells at 900 rpm for 4 minutes and resuspend in growth medium. Cell should be passage or fed at least twice a week.Assay Protocol: Harvest cells from culture in growth medium and resuspend in assay medium. 2.2 Dispense 4000 cells/5 uL/well into 1536-well black/clear bottom plates using a Multidrop dispenser. After the cells were incubated at 37C for 5 hours, 23 nL of compounds dissolved in DMSO were transferred to the assay plate by a PinTool resulting in a 217-fold dilution. Incubate the plates for 16 hours at 37C, 5% CO2. Add 1 uL of 6X LiveBLAzer FRET B/G (CCF4-AM) Substrate Mixture to each well using a BioRAPTR dispenser and incubate the plates at room temperature for 2 hours. Measure fluorescence intensity at 460 and 530 nm emission and 405 nm excitation by an Envision detector. Data is expressed as the ratio of 460nm/530nm emissions. Add 4 uL of Cell-titer Glo to each well using BioRAPTR and incubate the plates at room temperature for […]. For cell viability readout that measures cytotoxicity, 4 ul/well of CellTiter-Glo reagent was added into the assay plates using a Flying Reagent Dispenser. After 30 min incubation at room temperature, the luminescence intensity in the plates was measured using a ViewLux plate reader.

Row | Structure (SMILES) | outcome | AC50
1 | CCCCCCCCC(=O)OCC | inactive | 
2 | CCOC(=O)N1CCC(=C2c3ccc(Cl)cc3CCc3cccnc32)CC1 |  | 69.7 µM (active) and 36.8 µM (active)
3 | Cc1cccc(N)n1 | inactive | 
4 | COC(=O)C1=C(C)NC(C)=C(C(=O)OCC(C)C)C1c1ccccc1[N+](=O)[O-] (stereo not given) | inactive | 
5 | CCCCCCOc1cc(C)c(O)c(C)c1C | inactive | 
6 | CC(=O)Nc1nnc(S(N)(=O)=O)s1 | inactive | 
7 | SCCc1cnccn1 | inactive | 
8 | OC1CCCCCCCCCCC1 | inactive | 
9 | COC(=O)c1cc(Cl)ccc1[N+](=O)[O-] | inactive | 
10 | C#CC1(O)CC[C@H]2[C@@H]3CCC4=CCCC[C@@H]4[C@H]3CC[C@@]21C (stereo not given in full) | inactive | 57.2 µM (active)
11 | NC(=O)N=NC(N)=O | inactive | 
12 | O=C(O)c1cc2ccccc2nc1C(=O)O | inactive | 
13 | COCC(C)N (stereo not given) | inactive | 
14 | CCCCCCCCCCCCCCCC[N+](C)(C)CC |  | 37.2 µM (active)
15 | CC(C)(Oc1ccc(C2CC2(Cl)Cl)cc1)C(=O)O (stereo not given) | inactive | 
16 | Cc1ccc([N+](=O)[O-])cc1S(=O)(=O)O | inactive | 
17 | CCCC(=O)OCc1ccccc1 | inactive | 
18 | COc1cc(C)ccc1C(C)C | inactive | 
19 | CCCNC(=O)NS(=O)(=O)c1ccc(Cl)cc1 | inactive | 

Row | Structure (SMILES) | outcome | AC50
20 | Cc1cccc(C(=O)O)c1 | inactive | 
21 | O=S(=O)(O)c1ccccc1C=Cc1ccc(-c2ccc(C=Cc3ccccc3S(=O)(=O)O)cc2)cc1 | inactive | 
22 | C[Si](C)(CCCN)O[Si](C)(C)CCCN | inactive | 
23 | C[C@]12C=CC(=O)C=C1CC[C@@H]1[C@@H]2[C@@H](O)C[C@@]2(C)[C@H]1CC[C@]2(O)C(=O)CO | inactive | 
24 | CCO[Si](C)(OCC)OCC | inactive | 
25 | Cc1oncc1C(=O)Nc1ccc(C(F)(F)F)cc1 | inactive | 
26 | CCC(C)C=O (stereo not given) | inactive | 
27 | CCCCC(CC)CCC(CC(C)C)OS(=O)(=O)O (stereo not given) | inactive | 
28 | CC1(C)O[C@@H]2C[C@H]3[C@@H]4C[C@H](F)C5=CC(=O)CC[C@]5(C)[C@H]4[C@@H](O)C[C@]3(C)[C@]2(C(=O)CO)O1 | inactive | 
29 | O=C1OC(=O)c2cc(Oc3ccc4c(c3)C(=O)OC4=O)ccc21 | inactive | 
30 | Cc1cc(=O)n(-c2ccccc2)n1C | inactive | 
31 | CC(C)COC(=O)C=Cc1ccccc1 | inactive | 
32 | O=C1c2ccccc2C(=O)C1c1nc2ccccc2c(Br)c1O | inactive | 
33 | C=CC(=O)OCCC(=O)O | inactive | 
34 | CC1=Nc2ccc3ccccc3c2C1(C)C | inactive | 
35 | Nc1cccc(C(F)(F)F)c1 | inactive | 
36 | COc1cc(NC(=O)CC(C)=O)c(OC)cc1Cl | inactive | 18.8 µM (active)
37 | O=C(C=Cc1ccccc1)OCc1ccccc1 | inactive | 
38 | O=c1cc[nH]c(=S)[nH]1 | inactive | 

Reference: PubChem BioAssay (EPA / NIEHS)
